D2 PAM-1 = human D2 receptor positive allosteric modulation; AID 624464; 0.23% of 360,000 active; P14416; potentiation, % (concentration not given with the values); DiscoveRx D2 beta-arrestin cells, luminescence, 90 min; 100% = 57 uM dopamine signal; in the data active means potentiation above about 50%; inconclusive means mostly about 30% to 49%
Target sequence (P14416 whole entry, looked up): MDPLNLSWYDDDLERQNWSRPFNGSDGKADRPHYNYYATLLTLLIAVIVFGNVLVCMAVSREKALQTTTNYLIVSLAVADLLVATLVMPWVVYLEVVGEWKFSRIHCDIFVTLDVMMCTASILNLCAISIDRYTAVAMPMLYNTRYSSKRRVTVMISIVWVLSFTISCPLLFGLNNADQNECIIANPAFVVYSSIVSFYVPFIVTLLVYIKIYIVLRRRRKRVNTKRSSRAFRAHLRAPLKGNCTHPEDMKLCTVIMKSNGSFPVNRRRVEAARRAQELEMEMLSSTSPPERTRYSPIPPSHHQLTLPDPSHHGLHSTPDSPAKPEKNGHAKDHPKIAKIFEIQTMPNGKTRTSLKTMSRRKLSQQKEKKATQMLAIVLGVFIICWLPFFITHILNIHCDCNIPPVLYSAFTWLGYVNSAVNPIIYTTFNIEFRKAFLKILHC
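PathHunter D2 cells, attached overnight at 37 deg C, received compound in DMSO plus dopamine at EC20 (50 nM final) for 90 min at 37 deg C. Beta-arrestin recruitment was read as luminescence after 1 h with detection reagent at ambient temperature.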
D2 ag-1 = D2 dopamine receptor (human) agonism. activation, % at 2 µM. 0.53% of 340,000 active. HEK293 T-REx D2 cells, calcium flux agonist mode. AID 485358. P14416;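 active means activation over 3 SD above normal in the single-dose calcium agonist read, cut at about 30% in these data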; further: 0% is about no effect
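Tetracycline-induced HEK293 T-REx cells with force-coupled D2 receptor, plated overnight at 30 C, loaded with no-wash calcium dye. After a 10 s baseline, compound was pin-added and calcium flux read kinetically for 180 s; calcium rises flagged agonists.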
D2 ag-2 = agonists of human D2 dopamine receptor (beta-arrestin); P14416; DiscoveRx PathHunter D2 beta-arrestin, luminescence, 90 min; 100% = 57 uM dopamine signal; activation, % (concentration not given with the values); 0.084% of 360,000 active; AID 624465; in the data active means activation above about 40%; inconclusive means between about 15% and that limit
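DiscoveRx PathHunter D2 beta-arrestin cells (2,100/well) attached overnight, then compound-stimulated 90 min at 37 C in HBSS/10 mM HEPES/0.1% Tween-20 buffer; beta-galactosidase complementation read by luminescence after 1 h at ambient temperature. Dopamine 57 uM final (EC100) as control.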
D2 antagonist = D2 dopamine receptor (human) antagonism | P14416 | HEK293 TREx D2 cells, calcium flux, dopamine EC80 | inhibition, % at 10 µM | 2% of 340,000 active | AID 485344; in the data active means inhibition above about 30%; inactive means below that, where a call was filed; further: 0% is about no effect
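Tetracycline-induced HEK293 T-REx cells expressing D2 force-coupled to calcium signalling were dye-loaded, exposed to compound for 180 s, then challenged with an EC80 of dopamine; calcium flux was followed kinetically for a further 180 s.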
D2 PAM-2 = D2 dopamine receptor (human) potentiation; HEK293 T-REx D2, calcium flux, EC20 dopamine potentiation; potentiation, % at 10 µM; P14416; 0.34% of 340,000 active;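 active means potentiation over 3 SD above the plate norm, cut at about 30% in these data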; further: 0% is about no effect
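Cells plated with tetracycline inducer and held overnight at 30 C; calcium dye loaded 30–90 min at room temperature; baseline taken, compound added and read 180 s; EC20 dopamine then added and read 180 s.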
Numbers without * were called inactive; ? = inconclusive; . = no result given. In the library only some 2.4% were active in any assay of this set; here they are far more common.

SMILES	D2 PAM-1	D2 ag-1	D2 ag-2	D2 antagonist	D2 PAM-2
CNCCOc1ccccc1-c1ccccc1	-33	1	3	45*	-22
O=C(CCSCc1cccc(Cl)c1)NCc1ccc(F)cc1Cl	.	0	.	.	2
COc1ccc(NC(=O)c2ccc3c(c2)C(=O)N(CC2CCCO2)C3=O)c(OC)c1 (configuration not stated)	0	2	5	21	37*
O=C(CSc1nc2ccccc2nc1Cc1ccc(Cl)cc1)N1CCCCC1	.	0	.	.	-3
Cc1ccc(C2C(C#N)=C(N)Oc3cc(N)ccc32)cc1 (configuration not stated)	0	0	0	10	0
Cc1ccc(C(C(=O)NC2CCCCC2)N(Cc2ccco2)C(=O)Cc2c[nH]c3ccccc23)o1 (configuration not stated)	0	-1	-4	36*	-5
Cc1oc2c(c(C)cc3oc(=O)c(CC(=O)NCc4ccc(F)cc4)c(C)c32)c1C	.	.	.	.	0
COc1ccccc1N=c1scc(-c2ccc(S(=O)(=O)N3CCCC3)cc2)n1C	.	0	.	.	5
CCN(CC)CCNC(=O)c1ccc(NC(=O)COc2ccc3c(c2)CCC3)cc1	-5	1	-7	32*	2
Cc1cc(C)cc(OCc2cc(=O)n3c(-c4ccccc4)csc3n2)c1	.	1	.	.	1
Cc1cc(NC(=O)CN(C)S(=O)(=O)c2ccc3c(c2)CCCC(=O)N3)ccc1Br	.	-1	.	.	.
CCOC(=O)c1sc(/N=C/c2c(O)ccc3ccccc23)cc1C	-15	-1	-2	31*	1
COc1ccccc1OCC(=O)NCC(c1ccc(Cl)cc1)N1CCCCC1 (configuration not stated)	.	0	.	.	-30
O=C(c1ccc2ncsc2c1)N1CCCCC1	-6	1	-3	-5	-6
CCCCCn1c(NCc2ccc(OC)cc2)nc2ccccc21	.	0	.	.	0
CC(C)N1CCc2c(sc(NC(=O)Cc3ccccc3)c2C(N)=O)C1	-14	0	-1	40*	-20
COC(=O)c1[nH]c2c(c1C)C(=O)CC(c1ccc(OC)c(OC)c1)C2 (configuration not stated)	7	.	1	.	.
Cc1ccc(NC(=O)c2c(C)oc3ccc(O)c(CN(C)Cc4ccccc4)c23)c(C)c1	.	-1	.	.	10
O=c1c2ccccc2[nH]c(=S)n1CCCN1CCC(Cc2ccccc2)CC1	-24	-2	1	82*	-28
COc1ccc(NC(c2ccc(F)cc2)c2nnc(-c3ccccc3Cl)o2)cc1Cl (configuration not stated)	.	1	.	.	-1
C=CCN1C2CCCC1CC(NC(=S)Nc1ccc(Cl)cc1)C2 (configuration not stated)	-17	.	0	.	.
Cc1oc(-c2ccccc2)cc1C(=O)NC1CCN(Cc2ccccc2)CC1	-7	0	-12	69*	-10
CC(=O)N1CCc2cc(C(=O)CN3CCN(c4cccc(Cl)c4)CC3)ccc21	-13	54*	10	73*	-16
O=C1CCCc2c1cc(C(=O)Nc1ccc(Br)cn1)c(=O)n2-c1ccccc1	55*	4	11	10	-3
CCOC(=O)C(NC(=O)c1ccccc1)(Nc1cc(C)on1)C(F)(F)F (configuration not stated)	-4	0	-4	31*	7
O=S(=O)(NCC1CCN(Cc2ccccc2)CC1)c1ccccc1C(F)(F)F	-20	1	1	54*	-25
COc1ccccc1N1CCN(CC(=O)c2c(C)[nH]c3cc(C)ccc23)CC1	-14	0	-3	64*	-30
CCc1cc2c(NC(Cc3c[nH]c4ccccc34)C(=O)O)nc(C)nc2s1 (configuration not stated)	4	-2	4	34*	-1
